Assay results reported in PubChem BioAssay AID1159580 (chemical genetic matrix, 2015).
The campaign covered roughly 5,500 compounds. About 2,000 (36%) were called active. Another 18% or so got no clear call; they are omitted. No stated cut-off is given here; in the data, active means normalized growth mostly below about 0.91 (no sharp cut-off); inconclusive means no clear call, values can overlap the other calls; inactive means mostly above about 0.92. The list shows a part of the results.

Experiment: chemical genetic growth profiling, strain panel (AID 1159580);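 further: tested at 20 µM; growth read once vehicle control cultures reached saturation at 30 °C; 1 = growth at the plate median or of vehicle wells; lower values mean less growth of the strain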
Details: growth OD

Measured: normalized growth

COc1cc2c(cc1OC)[C@@H]1C(=O)c3ccc4c(c3O[C@@H]1CO2)C=CC(C)(C)O4
inactive: S. cerevisiae deletion strains, locus YKL009W, strain mrt4, hits give low values 0.999 | S. cerevisiae deletion strains, locus YKL068W, hits give low values 0.982 | S. cerevisiae deletion strains, locus YKL085W, strain MDH1 (second series), hits give low values 0.967 | S. cerevisiae deletion strains, locus YKL085W, strain MDH1, hits give low values 0.967 | S. cerevisiae deletion strains, locus YKL160W, strain elf1, hits give low values 0.973 | S. cerevisiae deletion strains, locus YKL190W, strain CNB1, hits give low values 0.986 | S. cerevisiae deletion strains, locus YKR001C, strain vps1, hits give low values 0.934 | S. cerevisiae deletion strains, locus YKR026C, strain gcn3, hits give low values 1.01 | S. cerevisiae deletion strains, locus YKR091W, strain srl3, hits give low values 1 | S. cerevisiae deletion strains, locus YLL001W, strain dnm1, hits give low values 0.992 | S. cerevisiae deletion strains, locus YLL026W, hits give low values 1.01 | S. cerevisiae deletion strains, locus YLL041C, strain sdh2, hits give low values 1.01 | S. cerevisiae deletion strains, locus YLR027C, strain aat2, hits give low values 0.982 | S. cerevisiae deletion strains, locus YLR039C, strain RIC1, hits give low values 0.891 | S. cerevisiae deletion strains, locus YLR058C, strain SHM2, hits give low values 0.983 | S. cerevisiae deletion strains, locus YLR102C, strain apc9, hits give low values 0.982 | S. cerevisiae deletion strains, locus YLR113W, strain HOG1, hits give low values 0.898 | S. cerevisiae deletion strains, locus YLR221C, strain rsa3, hits give low values 0.983 | S. cerevisiae deletion strains, locus YLR258W, strain gsy2, hits give low values 0.994 | S. cerevisiae deletion strains, locus YLR262C, strain YPT6 (second series), hits give low values 0.868 | S. cerevisiae deletion strains, locus YLR262C, strain YPT6, hits give low values 0.916 | S. cerevisiae deletion strains, locus YLR268W, strain sec22, hits give low values 0.97 | S. cerevisiae deletion strains, locus YLR320W, strain mms22, hits give low values 0.89 | S. cerevisiae deletion strains, locus YLR330W, strain CHS5, hits give low values 0.986 | S. cerevisiae deletion strains, locus YLR342W, strain FKS1 (second series), hits give low values 0.943 | S. cerevisiae deletion strains, locus YLR342W, strain FKS1, hits give low values 0.946 | S. cerevisiae deletion strains, locus YLR357W, strain rsc2, hits give low values 0.992 | S. cerevisiae deletion strains, locus YLR370C, strain arc18, hits give low values 1.01 | S. cerevisiae deletion strains, locus YLR371W, strain rom2, hits give low values 0.961 | S. cerevisiae deletion strains, locus YLR384C, strain iki3, hits give low values 1.03 | S. cerevisiae deletion strains, locus YLR418C, strain cdc73, hits give low values 0.962 | S. cerevisiae deletion strains, locus YML016C, strain PPZ1, hits give low values 0.981 | S. cerevisiae deletion strains, locus YML032C, strain rad52, hits give low values 0.964 | S. cerevisiae deletion strains, locus YML120C, strain ndi1, hits give low values 0.979 | S. cerevisiae deletion strains, locus YML124C, strain tub3, hits give low values 0.982 | S. cerevisiae deletion strains, locus YMR058W, strain fet3, hits give low values 0.978 | S. cerevisiae deletion strains, locus YMR078C, strain ctf18, hits give low values 0.952 | S. cerevisiae deletion strains, locus YMR125W, strain sto1, hits give low values 1.02 | S. cerevisiae deletion strains, locus YMR129W, hits give low values 0.995 | S. cerevisiae deletion strains, locus YMR205C, strain PFK2, hits give low values 0.92 | S. cerevisiae deletion strains, locus YMR223W, strain ubp8, hits give low values 0.954 | S. cerevisiae deletion strains, locus YMR231W, strain pep5, hits give low values 1.02 | S. cerevisiae deletion strains, locus YMR263W, strain SAP30, hits give low values 1 | S. cerevisiae deletion strains, locus YMR307W, strain GAS1, hits give low values 0.86 | S. cerevisiae deletion strains, locus YNL067W, strain RPL9B, hits give low values 1.01 | S. cerevisiae deletion strains, locus YNL071W, strain lat1, hits give low values 0.942 | S. cerevisiae deletion strains, locus YNL128W, strain TEP1, hits give low values 0.995 | S. cerevisiae deletion strains, locus YNL153C, strain GIM3, hits give low values 1.02 | S. cerevisiae deletion strains, locus YNL183C, strain NPR1, hits give low values 0.896 | S. cerevisiae deletion strains, locus YNL209W, strain ssb2, hits give low values 1.03 | S. cerevisiae deletion strains, locus YNL233W, strain BNI4, hits give low values 1 | S. cerevisiae deletion strains, locus YNL248C, strain rpa49, hits give low values 1.02 | S. cerevisiae deletion strains, locus YNL250W, strain rad50, hits give low values 0.972 | S. cerevisiae deletion strains, locus YNL271C, strain bni1, hits give low values 0.963 | S. cerevisiae deletion strains, locus YNL298W, strain CLA4, hits give low values 0.984 | S. cerevisiae deletion strains, locus YNL307C, strain MCK1, hits give low values 0.929 | S. cerevisiae deletion strains, locus YNL322C, strain KRE1 (second series), hits give low values 1.02 | S. cerevisiae deletion strains, locus YNL322C, strain KRE1, hits give low values 0.987 | S. cerevisiae deletion strains, locus YNR049C, strain mso1, hits give low values 1.01 | S. cerevisiae deletion strains, locus YNR052C, strain pop2, hits give low values 0.951 | S. cerevisiae deletion strains, locus YOL006C, strain TOP1, hits give low values 0.908 | S. cerevisiae deletion strains, locus YOL012C, strain htz1 1.09 | S. cerevisiae deletion strains, locus YOL147C, strain pex11, hits give low values 0.969 | S. cerevisiae deletion strains, locus YOR001W, strain rrp6, hits give low values 0.997 | S. cerevisiae deletion strains, locus YOR061W, strain CKA2, hits give low values 0.987 | S. cerevisiae deletion strains, locus YOR069W, strain VPS5, hits give low values 0.985 | S. cerevisiae deletion strains, locus YOR070C, strain gyp1, hits give low values 1.01 | S. cerevisiae deletion strains, locus YOR080W, strain dia2, hits give low values 1.02 | S. cerevisiae deletion strains, locus YOR083W, strain WHI5, hits give low values 0.943 | S. cerevisiae deletion strains, locus YOR106W, strain vam3, hits give low values 0.98 | S. cerevisiae deletion strains, locus YOR136W, strain idh2, hits give low values 0.983 | S. cerevisiae deletion strains, locus YOR144C, strain elg1, hits give low values 0.979 | S. cerevisiae deletion strains, locus YOR184W, strain ser1, hits give low values 0.899 | S. cerevisiae deletion strains, locus YOR231W, strain MKK1, hits give low values 0.953 | S. cerevisiae deletion strains, locus YOR265W, strain rbl2, hits give low values 1.01 | S. cerevisiae deletion strains, locus YOR270C, strain vph1, hits give low values 0.922 | S. cerevisiae deletion strains, locus YOR290C, strain snf2, hits give low values 1.01 | S. cerevisiae deletion strains, locus YOR316C, strain cot1, hits give low values 0.966 | S. cerevisiae deletion strains, locus YPL051W, strain arl3, hits give low values 0.973 | S. cerevisiae deletion strains, locus YPL055C, strain LGE1, hits give low values 0.995 | S. cerevisiae deletion strains, locus YPL078C, strain atp4, hits give low values 1.01 | S. cerevisiae deletion strains, locus YPL106C, strain sse1, hits give low values 1.06 | S. cerevisiae deletion strains, locus YPL240C, strain hsp82, hits give low values 1.04 | S. cerevisiae deletion strains, locus YPL241C, strain CIN2, hits give low values 0.986 | S. cerevisiae deletion strains, locus YPL256C, strain CLN2, hits give low values 0.928 | S. cerevisiae deletion strains, locus YPR119W, strain clb2, hits give low values 0.983 | S. cerevisiae deletion strains, locus YPR141C, strain kar3, hits give low values 0.95 | S. cerevisiae deletion strains, locus YPR163C, strain tif3, hits give low values 0.975 | S. cerevisiae deletion strains, locus YPR167C, strain met16, hits give low values 0.967 | S. cerevisiae deletion strains, strain wtn01, hits give low values 0.971 | S. cerevisiae strains, strain wild type, hits give low values 0.984
